Screens as filed in PubChem.
The list is not random: actives were taken first. Their share in the collection is about 3.5%.
BoNT F protease = inhibitors of Botulinum neurotoxin F light chain protease; 360,000 tested, 0.22% active; Multiplex microsphere protease cleavage assay, flow cytometry; inhibition, % at 10 µM; AID 588497; in the data active = inhibition above about 35%, passing the limit was not always enough; inconclusive = no clear call, values can overlap the other calls
Bead autofluor = compound fluorescence in toxin protease inhibitor counterscreen; compound autofluorescence counterscreen, microsphere flow cytometry; hits give high values; fluorescence intensity (concentration not given with the values); 360,000 tested, 3.1% active; AID 624483; in the data active = fluorescence intensity above about 16000; inconclusive = no clear call, values can overlap the other calls
BoNT A protease = BoNT A light chain protease inhibition. 360,000 tested, 0.17% active. multiplex microsphere protease substrate cleavage, flow cytometry. inhibition, % at 10 µM
Anthrax LF inh2 = blocks Bacillus anthracis lethal factor protease; AID 588501; P15917; inhibition, % at 10 µM; 360,000 tested, 0.12% active; multiplex microsphere protease cleavage assay, LF
Target sequence (P15917 whole entry, looked up): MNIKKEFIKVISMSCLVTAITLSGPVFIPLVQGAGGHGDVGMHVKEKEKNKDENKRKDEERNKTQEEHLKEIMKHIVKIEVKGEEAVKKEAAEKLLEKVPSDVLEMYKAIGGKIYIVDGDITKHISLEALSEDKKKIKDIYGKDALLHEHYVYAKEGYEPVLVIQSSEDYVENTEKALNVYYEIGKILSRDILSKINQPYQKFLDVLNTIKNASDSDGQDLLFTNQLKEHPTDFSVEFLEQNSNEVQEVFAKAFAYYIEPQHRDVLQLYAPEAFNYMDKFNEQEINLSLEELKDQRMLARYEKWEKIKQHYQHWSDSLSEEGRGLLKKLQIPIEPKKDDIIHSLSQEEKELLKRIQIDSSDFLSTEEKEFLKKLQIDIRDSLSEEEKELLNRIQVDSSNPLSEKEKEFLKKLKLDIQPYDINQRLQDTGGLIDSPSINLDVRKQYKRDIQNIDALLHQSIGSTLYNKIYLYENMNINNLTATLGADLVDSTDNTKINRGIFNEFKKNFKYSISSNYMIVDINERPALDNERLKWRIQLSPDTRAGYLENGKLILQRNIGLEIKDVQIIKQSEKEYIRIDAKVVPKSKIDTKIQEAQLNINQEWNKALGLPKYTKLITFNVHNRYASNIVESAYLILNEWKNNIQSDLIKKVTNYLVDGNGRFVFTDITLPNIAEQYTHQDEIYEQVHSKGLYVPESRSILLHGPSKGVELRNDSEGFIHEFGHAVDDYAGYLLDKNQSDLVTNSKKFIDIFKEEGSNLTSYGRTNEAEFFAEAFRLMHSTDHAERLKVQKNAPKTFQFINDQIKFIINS
Of the large screens only hits and unclear results are named; the others gave an inactive call. Rule as the data show it, unless noted: active = inhibition above about 30%; inconclusive = no clear call, values can overlap the other calls; inactive = below that.

COc1ccc2c(c1)Cc1c-2cc(Br)c(N)c1Br	none
CCOC(=O)N1CCN(c2cc(N3CCN(CC)CC3)c(F)cc2[N+](=O)[O-])CC1C (centres undefined)	Bead autofluor 18259
CC12CCC(C(=O)Nc3ccccc3)(C/C1=N\O)C2(C)C (centres undefined)	Bead autofluor 16758
Cc1c(N=Cc2ccc(Br)s2)cccc1[N+](=O)[O-]	Bead autofluor 23875
CCOc1ccc(OCC)c(NC(=O)CN2CCC(NC(=O)c3cccc(F)c3)CC2)c1	Bead autofluor 20291
O=C(CN1C(=O)COc2ccccc21)N(Cc1ccccc1)Cc1ccccn1	Bead autofluor 22246, BoNT A protease inconclusive
CN(C)CC1(c2ccccc2)CCCC1	Bead autofluor 17486
CNc1c(NC(=O)C2CCC(C)CC2)c(=O)oc2ccccc12 (centres undefined)	none
CCOC(=O)C1=C[C@@H](c2ccccc2)N(S(=O)(=O)c2ccc(C)cc2)[C@H]1c1ccc(F)cc1	none
N#Cc1ccc(NC(=O)N2CCC(c3nc4c(nnn4Cc4cccc(Cl)c4)c(=O)[nH]3)CC2)cc1	Bead autofluor 20736
COc1ccc(N2CC(C(=O)Nc3ccccc3C(=O)NC3CC3)CC2=O)cc1 (centres undefined)	none
CCc1nc(N)c(C#N)c(-c2cccnc2)c1C	Bead autofluor 17121
COc1ccc(S(=O)(=O)N(C)CC(=O)NCCCn2ccnc2)cc1Cl	none
COc1cccc(CN(CC(=O)NCC2CCCO2)C(=O)CNS(=O)(=O)c2ccccc2)c1 (centres undefined)	Bead autofluor 16841
CCCN1C(=O)CC(Sc2ncccc2C(=O)O)C1=O (centres undefined)	none
Cc1cccc(NC(=O)C23CCC(C)(/C(=N/O)C2)C3(C)C)c1 (centres undefined)	none
CN(C)S(=O)(=O)c1ccc(C(=O)Nc2ccccc2F)cc1	Bead autofluor 16551
O=C(Nc1ccc2c(c1)OCCO2)c1ccccc1F	none
CN(C)C=Nc1ccc([N+](=O)[O-])c2ccccc12	none
C=CCSc1nc(O)c(CC)c(=O)n1C(C)CC (centres undefined)	Bead autofluor 24804, BoNT A protease inconclusive
Cc1ccccc1Cn1ccc(-c2ccc(Cl)cc2)c(C#N)c1=O	Bead autofluor 23457
Cc1cccc(C)c1C(O)c1ncc(-c2cccc3ccccc23)[nH]1 (centres undefined)	none
CC(C)(CNC(=O)Cc1ccc(Br)cc1)N1CCOCC1	none
CCC(C(=O)NCCN1CCOCC1)n1c2ccccc2c2nc(=O)cc(C)n21 (centres undefined)	none
CCN1CCCC1CNC(=O)c1cc([N+](=O)[O-])c(N(C)C)cc1OC (centres undefined)	BoNT F protease inconclusive
O=C(Nc1nc(-c2ccccc2)cs1)C1CCCCN1S(=O)(=O)c1ccc(Cl)cc1 (centres undefined)	Bead autofluor 16281
COC(=O)c1ccc(CNC(=O)C(C)N=C2NS(=O)(=O)c3ccccc32)cc1 (centres undefined)	none
COc1ccc(OC)c(C2C(C(=O)c3cccs3)=C(O)C(=O)N2CCN2CCOCC2)c1 (centres undefined)	none
Cc1nn(-c2ccccc2)c(Cl)c1/C=N/O	none
Cc1noc(C)c1C(=O)Nc1c(F)cc(F)cc1Br	Bead autofluor 23289
CCOC(=O)N1CCN(C(=O)C2CC(c3ccccc3OC)=NO2)CC1 (centres undefined)	Bead autofluor 20183
CCOC(=O)c1oc2ccccc2c1NC(=O)c1ccc(S(=O)(=O)N2CCCC2)cc1	Bead autofluor 20008
COc1ccc(/C=C/C(=O)C2CC2)cc1COc1cccc(C)c1C	Anthrax LF inh2 31
COc1cc(NC(=O)C2CC(=O)NC3=C2C(=O)CCC3)cc(OC)c1 (centres undefined)	Bead autofluor 20659
CC(C)Cn1c(SCc2nc3ccccc3c(=O)[nH]2)nc2ccccc2c1=O	Bead autofluor 19467
C=CCn1c(O)c(C(C)=NCc2cccnc2)c(=O)[nH]c1=O	Bead autofluor 17471
O=C1c2cccnc2C(O)N1C1CCCCC1 (centres undefined)	Bead autofluor 23226
CCCCC(=O)Nc1nc(C)c(C(C)=O)s1	none
COc1ccccc1NC(=O)N(Cc1ccccc1)C1=NCC(C)S1 (centres undefined)	Bead autofluor 22072
COc1ccc(Oc2nnnn2-c2ccccc2)cc1	Bead autofluor 22772, BoNT A protease inconclusive
COC(=O)C1C(c2ccccc2)C(C(=O)N2CCOCC2)C1c1ccccc1 (centres undefined)	Bead autofluor 22025, BoNT A protease inconclusive
O=c1[nH]c(C2CCCN(S(=O)(=O)c3ccc(F)cc3)C2)nc2c1nnn2Cc1ccccc1 (centres undefined)	Bead autofluor 21368
COc1cccc2cc(NC(=O)C3CCCCC3)c(=O)oc12	Bead autofluor 21365, BoNT A protease inconclusive
Cc1ccc(SCC(=O)N(C)CC(=O)Nc2cccc(F)c2)c(C)c1	none
CCCCCc1ccc(CC(=O)O)cc1	Bead autofluor 25330, BoNT A protease inconclusive
C[C@H](CO)N1C[C@H](C)[C@@H](CN(C)S(C)(=O)=O)Oc2c(NC(=O)Nc3ccccc3)cccc2C1=O	none
Cc1[nH]n(-c2ccccc2)c(=O)c1C1(C(F)(F)F)C(=O)N(c2ccccc2)C2=C1C(=O)CC(C)(C)C2 (centres undefined)	Bead autofluor 23155, BoNT A protease inconclusive
O=C(c1cc(-c2cccs2)nc2ccccc12)N1CCN(S(=O)(=O)c2cccc(F)c2)CC1	none
O=C(NCCCNC(=O)c1cnccn1)c1cccc(F)c1	none
CC1(C)CC(=O)C(C(C#Cc2ccccc2)C2=C(O)CC(C)(C)CC2=O)=C(O)C1	none
Cc1noc(C)c1CSc1nnc2ccccn12	Bead autofluor 19015
CS(=O)(=O)N(CC(=O)NC1CCCC1)Cc1ccc(Cl)cc1	Bead autofluor 17349
COCCCNC(=O)c1ccc2c(=O)n(C3CCCC3)c(=S)[nH]c2c1	Bead autofluor 18736
O=c1nc2s/c(=C\c3ccco3)c(=O)n2nc1Cc1ccc(F)cc1	Bead autofluor 25032
C=CCn1c(SCC)nc2sc3c(c2c1=O)CCc1ccccc1-3	Bead autofluor 17250
Cc1ccc(O)c(C(=O)c2cnc3c(c2)CN(CCC(C)C)C(=O)N3)c1	none
CCCCc1nnc(NC(=O)CSc2nc(=O)cc(N)n2-c2cccc(C)c2)s1	Bead autofluor 16503
O=C(Nc1ccc(-c2nc3ccccc3o2)cc1)c1cc(-n2cnnc2)ccc1Cl	Bead autofluor 23846
O=C(NCc1ccccc1)NC(=O)c1ccncc1	Bead autofluor 20362
O=C(Nc1c(F)cccc1F)c1ccc2c(c1)CCN2S(=O)(=O)c1ccccc1	none
CC(=O)c1ccc(-c2nnc(CCC(=O)N(C)Cc3c(C)nc4ccccn34)o2)s1	none
O=C(NCc1ccccc1)NC(=O)c1ccccc1	none
O=C1Nc2ccc(Br)cc2C1(O)c1ccc(F)cc1 (centres undefined)	none
COc1ccc(CCNC(=O)C2CCC(=O)N(CC3CCCCC3)C2)cc1 (centres undefined)	none
Cc1ccc(C)c(N2CCN(C(=O)c3cc4sccc4n3C)CC2)c1	Bead autofluor 22451, BoNT A protease inconclusive
O=C(Nc1ccccc1N1CCCCC1)c1cccs1	Bead autofluor 24609
C=C(CCO)C1=CCN(S(=O)C(C)(C)C)[C@H]1CCO (some centres undefined)	none
CN1CCN(S(=O)(=O)c2ccc(NC(=O)Cc3cccs3)cc2)CC1	Bead autofluor 19616
CCOc1ccc(N2C(=O)c3cccnc3C2=O)cc1	Bead autofluor 19193
Cc1cccc(NC(=O)C2C(C(=O)O)C3C=CC2C32CC2)c1C (centres undefined)	none
CCOc1ccc(N2C(=O)Cc3ccccc3C2=O)cc1	none
CCOc1cc(-c2nc3ccccn3c2NCC2CCCO2)ccc1O (centres undefined)	Bead autofluor 22229
CSc1ccc(CN2C(=O)C(F)(F)Oc3c(C(C)=O)cccc32)cc1	none
COc1cccc(S(=O)(=O)NC2CCN(C#N)C2)c1 (centres undefined)	none
CCOC(=O)c1oc2ccc(S(=O)(=O)N3CCC(C)CC3)cc2c1C	none
